Measured values taken from PubChem BioAssay (NCI).
The panel holds about 83,000 compounds, 20% with a hit somewhere; the sample as a whole holds those more often.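 Interpretation: 100, growth as untreated; towards 0, rising growth inhibition; 0, no net growth; 0 to -100, cell death. Compounds scoring below 10 were considered active.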

Experiments:
Test in all cases: NCI-60 one-dose screen, 48 h (100 = growth as untreated, 0 = no growth, -100 = all killed)
[1] = system: NCI-H460 lung; details: 10 µM unless noted
[2] = system: HOP-92 NSCLC; details: 10 µM unless noted
[3] = system: MDA-MB-231 breast; details: 10 µM unless noted
[4] = system: RXF 393 renal; details: 10 µM unless noted
[5] = system: SNB-75 CNS; details: 10 µM unless noted
[6] = system: SNB-19 CNS; details: 10 µM unless noted
[7] = system: LOX IMVI melanoma; details: 10 µM unless noted
[8] = system: UO-31 renal; details: 10 µM unless noted
[9] = system: CAKI-1 renal; details: 10 µM unless noted
[10] = system: MOLT-4 leukemia; details: 10 µM
[11] = system: SR leukemia; details: 10 µM
[12] = system: OVCAR-4 ovarian; details: 10 µM unless noted
[13] = system: SK-OV-3 ovarian; details: 10 µM unless noted
[14] = system: T-47D breast; details: 10 µM unless noted
[15] = system: MDA-MB-435 melanoma; details: 10 µM unless noted
[16] = system: SW-620 colon; details: 10 µM unless noted
[17] = system: HCT-116 colon; details: 10 µM unless noted
[18] = system: HCC-2998 colon; details: 10 µM unless noted
[19] = system: KM12 colon; details: 10 µM unless noted
[20] = system: SK-MEL-5 melanoma; details: 10 µM unless noted

Measured: growth

C/C(=N/OC(=O)N(C)C)c1ccc(Cl)cc1Cl
inactive: [1] 104% | [2] 108% | [3] 116% | [4] 112% | [5] 79.2% | [6] 103% | [7] 97.8% | [8] 80.8% | [9] 96.6% | [10] 90% | [11] 87.2% | [12] 113% | [13] 94.6% | [14] 96.7% | [15] 96% | [16] 106% | [17] 99.1% | [18] 102% | [19] 108%

O=C(O)CNC(=O)c1ccccc1
inactive: [1] 103% | [2] 92.4% | [3] 110% | [4] 102% | [6] 98.6% | [20] 98.9% | [7] 95.9% | [8] 95.8% | [9] 83.2% | [12] 105% | [13] 104% | [14] 104% | [16] 99.7% | [17] 98.2% | [18] 98.9% | [19] 105%

CCOC(=O)C1(c2ccccc2)CCN(CC(=O)c2ccc(NC(C)=O)cc2)CC1
inactive: [1] 112% | [2] 66.5% | [3] 102% | [4] 124% | [5] 114% | [6] 102% | [20] 103% | [7] 88.8% | [9] 95.4% | [10] 102% | [12] 122% | [13] 101% | [14] 88.2% | [15] 106% | [16] 104% | [17] 97.7% | [19] 112%

Oc1ccccc1OB(Oc1ccccc1O)N(CCCl)CCCl
inactive: [1] 68.3% | [2] 74.5% | [3] 71% | [4] 94.9% | [5] 92.8% | [20] 89.9% | [7] 89.4% | [8] 51.9% | [9] 80.4% | [10] 57.6% | [11] 36.5% | [12] 96.8% | [13] 112% | [14] 101% | [15] 87.4% | [16] 82.9% | [17] 86.8% | [18] 98.4% | [19] 69.4%
